Assay results reported in PubChem BioAssay.
Values joined by “and” are separate entries in the source; they are usually repeats but may differ in a detail not shown here. Identical values can stand only once. Active and inactive are the calls of the source.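 Rule for the calls, unless noted: active = thallium flux through the channel raised or lowered by more than 3 SD from vehicle-only wells, actives on both sides; inactive = the rest.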

Assays:
[1] = liver-stage malaria parasite growth inhibition, primary screen, cell-based, HepG2, luciferase luminescence, HepG2 viability (AID 624349; in the data active = parasite load remaining mostly below about 12%, no sharp cut-off; inactive = mostly above about 10%;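 note: 100% = mean of DMSO negative control wells on the same plate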); conditions: P. berghei liver stage in HepG2, luciferase luminescence, concentration not given here; parasite load remaining: stronger effect = lower value; viability: measured here: HepG2 viability without parasites
[2] = Cy5 fluorescence interference with SSB-bound oligo, artefact control for HCV NS3 helicase inhibitor project, biochemical, NIH Clinical Collection, E. coli SSB (AID 743268; call rule not given here)
[3] = test system: Hepatitis C virus NS3 helicase; assay: HCV NS3 helicase inhibitors, primary screen, biochemical, fluorescence polarization, NIH Clinical Collection (AID 743270; call rule not given here); conditions: NS3 helicase binding to Cy5-dT15 DNA, stronger effect = higher value, concentration not given here
[4] = biological target: Single-stranded DNA-binding protein (Escherichia coli (strain K12)) (UniProt P0AGE0); assay: E. coli SSB displacement from DNA, counter-screen for HCV NS3 helicase inhibitor project, biochemical, fluorescence polarization, NIH Clinical Collection (AID 743271; in the data active = inhibition above about 28%); conditions: stronger effect = higher value, concentration not given here
[5] = fluorescence interference in NS3h assay format, artefact control for HCV NS3 helicase inhibitor project, biochemical, NIH Clinical Collection (AID 743272; call rule not given here;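 note: HCV NS3 helicase with a Cy5 labelled single stranded DNA probe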); conditions: fluorescence interference counterscreen, stronger effect = lower value
[6] = test system: Neuropilin-2 / VEGF-C interaction (human); assay: inhibitors of NRP2–VEGF-C binding, biochemical, microplate binding format, z-score (AID 743281; call rule not given here); conditions: microplate NRP2/VEGF-C binding assay; stronger effect = lower value
[7] = modulation of C. elegans fzo-1 (AID 1259413; call rule not given here;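 note: fzo-1 mutant C. elegans worms in liquid wells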); conditions: C. elegans fzo-1 modulator screen, mean read-out; stronger effect = higher value
[8] = sensitizers of A549 cells to miR-34 induction, primary screen, imaging, A549 dox-inducible miR-34, nuclei and caspase counts (AID 1347080;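 active = compounds whose cell count with miR-34 switched on is under 0.7 times the count with it off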); conditions: A549 miR-34 inducible, Hoechst nuclei count, 48 h
[9] = viability rescue of complex I mutant cybrids, primary screen, cell-based, galactose medium, ATP luminescence (AID 1645843;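 active = z-score of at least 1.8 in each of two replicates, scored against plate mean and spread of sample wells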;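 note: positive z means more ATP and so rescue of galactose-driven cybrid death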); conditions: complex I mutant cybrid cells, 72 h, stronger effect = higher value
F380Y = assay: modulators of BK channel variants, profiling panel, selectivity assay, cell-based, U2OS BacMam, thallium flux, beta subunits (AID 1259406); conditions: at 30 µM;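 note: initial slope of Thallos dye fluorescence rise after thallium is added; log ratio against the mean of 0.3% DMSO vehicle wells on the same plate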
F380Y/beta1 = assay: as above; conditions: at 30 µM
F380Y/beta2Delta = assay: as above; conditions: at 30 µM
F380Y/beta4 = assay: as above; conditions: at 30 µM
[10] = biological target: Calcium-activated potassium channel subunit alpha-1 (Homo sapiens) + Leucine-rich repeat-containing protein 26 (Homo sapiens) (UniProt Q12791+Q2I0M4); assay: as above; conditions: F380Y/Slo1WT/gamma1, at 30 µM
R275C = assay: as above; conditions: at 30 µM
R275C/beta1 = assay: as above; conditions: at 30 µM
R275C/beta2Delta = assay: as above; conditions: at 30 µM
R275C/beta4 = assay: as above; conditions: at 30 µM
R275C/Slo1WT/beta2 = assay: as above; conditions: at 30 µM
[11] = survival rescue of mitochondrial mutant cells in low glucose, primary screen, MELAS cybrids, Rieske KO mouse fibroblasts, CellTiter-Glo (AID 1508586;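 active = mean z-score across replicates of 1.96 or higher in either the MELAS or the Rieske mutant cell line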;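 note: z relative to plate mean and SD of compound and empty wells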)
[12] = stronger effect = lower value, cell number ratio, induced over uninduced
[13] = measured here: relative caspase fold change +Dox/-Dox
[14] = measured here: total cells with miR-34 induction, stronger effect = lower value
[15] = measured here: total cells without miR-34 induction

Calcium-activated potassium channel subunit alpha-1 (Homo sapiens) + Leucine-rich repeat-containing protein 26 (Homo sapiens), sequence (Q2I0M4 whole entry, looked up, one chain of several): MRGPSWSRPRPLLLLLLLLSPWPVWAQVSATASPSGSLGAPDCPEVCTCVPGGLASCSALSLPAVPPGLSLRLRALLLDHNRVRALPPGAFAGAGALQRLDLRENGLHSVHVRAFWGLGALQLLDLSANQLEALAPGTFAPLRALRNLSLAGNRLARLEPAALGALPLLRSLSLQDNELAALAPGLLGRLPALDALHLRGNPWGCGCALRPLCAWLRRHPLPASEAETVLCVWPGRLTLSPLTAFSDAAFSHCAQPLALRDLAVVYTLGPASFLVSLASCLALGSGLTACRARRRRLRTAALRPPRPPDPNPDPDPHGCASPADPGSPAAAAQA

O=c1ncc(F)c[nH]1
inactive: parasite load remaining [1] 102% | fluorescence ratio [2] 1.06 | inhibition [3] 0.4% | inhibition [4] -3.95% | fluorescence ratio [5] 1.05 | z-score [6] -0.183 | mean signal [7] 283 | fold change [8, 12] 0.892 | z-score [9] 0.75 | log fold change Tl+ flux (F380Y) -0.0112 | log fold change Tl+ flux (F380Y/beta1) 0.016 | log fold change Tl+ flux (F380Y/beta2Delta) 0.0227 | log fold change Tl+ flux (F380Y/beta4) -0.00465 | log fold change Tl+ flux [10] 0.0169 | log fold change Tl+ flux (R275C) -0.0477 | log fold change Tl+ flux (R275C/beta1) 0.0224 | log fold change Tl+ flux (R275C/beta2Delta) -0.0499 | log fold change Tl+ flux (R275C/beta4) 0.00687 | log fold change Tl+ flux (R275C/Slo1WT/beta2) -0.000391
11100: cell count [8, 15]
9920: cell count [8, 14]
68.9%: viability [1]
1.42: fold change [8, 13]

CC1CNc2c(cccc2S(=O)(=O)N[C@@H](CCCN=C(N)N)C(=O)N2CC[C@@H](C)C[C@@H]2C(=O)O)C1 (stereo partly specified)
11700: cell count [8, 15]
inactive: parasite load remaining [1] 91.7% and 25.6% | fluorescence ratio [2] 1.01 | inhibition [3] -2.77% | inhibition [4] -0.1% | fluorescence ratio [5] 0.96 | z-score [6] -1.46 | mean signal [7] 269 | fold change [8, 12] 0.891 | z-score ([11]; MELAS cybrid survival, CellTiter-Glo 48 h, stronger effect = higher value) -0.605 and 0.47 | z-score [9] 0.59 | log fold change Tl+ flux (F380Y) -0.00418 | log fold change Tl+ flux (F380Y/beta1) 0.00744 | log fold change Tl+ flux (F380Y/beta2Delta) 0.0133 | log fold change Tl+ flux (F380Y/beta4) 0.00267 | log fold change Tl+ flux [10] -0.0355 | log fold change Tl+ flux (R275C) -0.0227 | log fold change Tl+ flux (R275C/beta1) -0.0183 | log fold change Tl+ flux (R275C/beta2Delta) -0.0418 | log fold change Tl+ flux (R275C/beta4) -0.0138 | log fold change Tl+ flux (R275C/Slo1WT/beta2) 0.0382
10400: cell count [8, 14]
-0.277 and -0.497: z-score ([11]; Rieske KO mouse fibroblast survival, CellTiter-Glo 72 h)
1.15: fold change [8, 13]
75.9% and 68%: viability [1]

Cc1nnc(SCC2=C(C(=O)O)N3C(=O)C(NC(=O)Cn4cnnn4)C3SC2)s1 (stereo unspecified)
110%: viability [1]
inactive: parasite load remaining [1] 65.6% | mean signal [7] 235 | fold change [8, 12] 0.923 | z-score [9] -0.49 | log fold change Tl+ flux (F380Y) -0.00444 | log fold change Tl+ flux (F380Y/beta1) -0.0723 | log fold change Tl+ flux (F380Y/beta2Delta) 0.025 | log fold change Tl+ flux (F380Y/beta4) 0.028 | log fold change Tl+ flux [10] 0.00509 | log fold change Tl+ flux (R275C) 0.00777 | log fold change Tl+ flux (R275C/beta1) 0.00195 | log fold change Tl+ flux (R275C/beta2Delta) 0.0237 | log fold change Tl+ flux (R275C/beta4) -0.0318 | log fold change Tl+ flux (R275C/Slo1WT/beta2) 0.0155
1.36: fold change [8, 13]
10800: cell count [8, 15]
10000: cell count [8, 14]

CC(COc1ccccc1Cc1ccccc1)N1CCCCC1 (stereo unspecified)
active: log fold change Tl+ flux (F380Y/beta1) 0.236 | log fold change Tl+ flux (F380Y/beta4) 0.194 | log fold change Tl+ flux (R275C) -0.246 | log fold change Tl+ flux (R275C/beta1) 0.252
2.34: fold change [8, 13]
7840: cell count [8, 15]
82.3%: viability [1]
inactive: parasite load remaining [1] 25.1% | fluorescence ratio [2] 1.04 | inhibition [3] -2.77% | inhibition [4] 3.75% | fluorescence ratio [5] 1.01 | z-score [6] -1.06 | mean signal [7] 222 | fold change [8, 12] 0.815 | z-score [9] -1.81 | log fold change Tl+ flux (F380Y) 0.0907 | log fold change Tl+ flux (F380Y/beta2Delta) -0.0416 | log fold change Tl+ flux [10] -0.0112 | log fold change Tl+ flux (R275C/beta2Delta) 0.0368 | log fold change Tl+ flux (R275C/beta4) -0.00829 | log fold change Tl+ flux (R275C/Slo1WT/beta2) -0.0412
6390: cell count [8, 14]

CC1CC2C3CCC4=CC(=O)C=CC4(C)C3(F)C(O)CC2(C)C1(O)C(=O)CO (stereo unspecified)
8000: cell count [8, 14]
8620: cell count [8, 15]
active: fluorescence ratio [2] 0.1
inactive: parasite load remaining [1] 69.5% | inhibition [3] -0.45% | inhibition [4] 1.81% | fluorescence ratio [5] 1.04 | mean signal [7] 266 | fold change [8, 12] 0.928 | z-score [9] 1.66 | log fold change Tl+ flux (F380Y) -0.000812 | log fold change Tl+ flux (F380Y/beta1) 0.043 | log fold change Tl+ flux (F380Y/beta2Delta) 0.0297 | log fold change Tl+ flux (F380Y/beta4) -0.00203 | log fold change Tl+ flux [10] 0.021 | log fold change Tl+ flux (R275C) 0.00154 | log fold change Tl+ flux (R275C/beta1) 0.0289 | log fold change Tl+ flux (R275C/beta2Delta) -0.0295 | log fold change Tl+ flux (R275C/beta4) 0.0089 | log fold change Tl+ flux (R275C/Slo1WT/beta2) -0.0137
0.945: fold change [8, 13]
108%: viability [1]

CCCCC(=O)OC1(C(=O)CO)CCC2C3CCC4=CC(=O)CCC4(C)C3C(O)CC21C (stereo unspecified)
100%: viability [1]
7000: cell count [8, 15]
6880: cell count [8, 14]
active: log fold change Tl+ flux (F380Y) -0.858 | log fold change Tl+ flux (F380Y/beta1) -0.315 | log fold change Tl+ flux (F380Y/beta2Delta) -0.396 | log fold change Tl+ flux (F380Y/beta4) -0.379 | log fold change Tl+ flux [10] -0.495 | log fold change Tl+ flux (R275C/beta1) 0.44 | log fold change Tl+ flux (R275C/beta2Delta) 0.266 | log fold change Tl+ flux (R275C/beta4) 0.327
2.66: fold change [8, 13]
inactive: parasite load remaining [1] 89.7% | fluorescence ratio [2] 1.04 | inhibition [3] -5.91% | inhibition [4] -5.05% | fluorescence ratio [5] 1.01 | mean signal [7] 256 | fold change [8, 12] 0.983 | z-score [9] 0.245 | log fold change Tl+ flux (R275C) 0.0146 | log fold change Tl+ flux (R275C/Slo1WT/beta2) -0.00582

CC(C)c1ccc2c(c1)c(SC(C)(C)C)c(CC(C)(C)C(=O)O)n2Cc1ccc(Cl)cc1
2340 and 2670 and 5710: cell count [8, 15]
inactive: parasite load remaining [1] 36.1% | fluorescence ratio [2] 0.95 | inhibition [3] 7.52% | inhibition [4] 1.44% | fluorescence ratio [5] 0.96 | z-score [6] -2.97 | mean signal [7] 225 | fold change [8, 12] 1.09 and 1 and 0.966 | z-score [9] -1.26 and -1.88 | log fold change Tl+ flux (F380Y) -0.0174 | log fold change Tl+ flux (F380Y/beta1) 0.00246 | log fold change Tl+ flux (F380Y/beta2Delta) 0.0246 | log fold change Tl+ flux (F380Y/beta4) -0.0142 | log fold change Tl+ flux [10] 0.00963 | log fold change Tl+ flux (R275C) 0.00647 | log fold change Tl+ flux (R275C/beta1) 0.0168 | log fold change Tl+ flux (R275C/beta2Delta) 0.0237 | log fold change Tl+ flux (R275C/beta4) -0.00771 | log fold change Tl+ flux (R275C/Slo1WT/beta2) 0.027
2540 and 2670 and 5520: cell count [8, 14]
67.1%: viability [1]
0.262 and 1.3 and 1.57: fold change [8, 13]
